# Measured values from PubChem BioAssay (NCI).
# The panel holds about 83,000 compounds, 20% with a hit somewhere; the sample as a whole holds those more often.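 A percent growth of 40 corresponds to 60% growth inhibition; 0 means no net growth; -100 means all cells died. Active threshold: below 10.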 A number with no mark means an inactive call. Active and inactive are the calls of the source.
# System: OVCAR-4 ovarian
# Assay: NCI-60 one-dose screen, 48 h (100 = growth as untreated, 0 = no growth, -100 = all killed)
# Conditions: 10 µM unless noted
# Procedure: Growth inhibition of the OVCAR-4 human tumor cell line is measured as a screen for anti-cancer activity. Cells are grown in 96 well plates and exposed to the test compound for 48 hours. Compounds are tested at a single concentration, which is 10^-5 M for most compounds. The reported endpoint is percent growth (GI% or GIPRCNT), where numbers from 0 - 100% represent growth inhibition, and numbers from -100% - 0 represent cell death. For example, a value of 40 represents 60% growth inhibition. A value of 0 means no net growth occurred over the course of the experiment. A value of -40 indicates 40% of cells at the beginning of the experiment died by the end of the experiment. A value of -100 means all cells are dead at the end of the experiment.
# NCI-60 Human Tumor Cell Lines Screen was performed using the standard one-dose NCI protocol, which is described in more detail at https://dtp.cancer.gov/discovery_development/nci-60/default.htm.
# Compounds with GIPRCNT values below 10 were considered active. Activity score was based on GIPRCNT using the following formula: […]
# Score is 0 for GIPRCNT values of 100 or above, 50 for GIPRCNT values of 0, and 100 for GIPRCNT values of -100.
row,SMILES,growth
1,COc1ccc2c(c1)NC1=C(C(=O)OC1)C2c1cc(OC)c(OC)c(OC)c1 (stereo not given),37%
2,CNc1ccc(C(=O)CC(O)CCC(C)C2OC(=O)CC(O)CC(=O)CC(O)CC(O)CC(O)CC(O)CC3(O)CC(O)C(C(=O)OC)C(CC(O[C@@H]4O[C@H](C)[C@@H](O)[C@H](N)[C@@H]4O)/C=C/C=C/C=C/C=C/C=C/C=C/C=C/C2C)O3)cc1 (stereo not given in full),-10.5% (active)
3,COC(=O)C[Se]C(=O)c1ccccc1OC(C)=O,54.4%
4,CC(C)CCC[C@@H](C)[C@H]1CC[C@H]2[C@@H]3CC=C4C[C@@H](OC(=O)Cc5ccc(N(CCCl)CCCl)cc5)CC[C@]4(C)[C@H]3CC[C@]12C,114%
5,Cc1ccc2oc(=O)c3c(c2c1)OC(N)=C(C#N)C3c1ccco1 (stereo not given),114%
6,CC1(C)N=C(N)N=C(N)N1c1ccc(OCCCCOc2ccc(S(=O)(=O)F)cc2)c(Cl)c1,57%
7,O=C(CCF)c1ccc(O)cc1,103%
8,COc1cc(C2CC(=O)Nc3nc(N)[se]c32)cc(OC)c1OC (stereo not given),105%
9,ClCCN(CCCl)c1nc(Cl)c(C2CC(c3ccccc3)=NN2c2ccccc2)s1 (stereo not given),87.1%
10,CCCCN(CCCC)CC(O)c1ccccc1 (stereo not given),95.4%
11,O=[N+]([O-])c1ccccc1N1CCNCC1,99.4%
12,CC(CC(C#N)(c1ccccc1)c1ccccc1)N1CCOCC1 (stereo not given),108%
13,O=C(O)c1[nH]c(=O)[nH]c(=O)c1F,112%
14,Cc1ccc(C[As+](c2ccccc2)(c2ccccc2)c2ccccc2)cc1,23.6%
15,CC(=O)Nc1ccc(C=C2C(=O)NC(=O)NC2=O)cc1,107%
16,O=[N+]([O-])c1cccc([As]=[As]c2cccc([N+](=O)[O-])c2)c1 (stereo not given),-99.2% (active)
17,CC1(C)N=C(N)N=C(N)N1c1ccc(OCCCCNC(=O)c2ccc(S(=O)(=O)F)cc2)c(Cl)c1,107%
18,CC(C)N=C(NC(C)C)N1CC1,104%
19,CC[C@H](C)[C@H](NC(=O)Nc1ccccc1)C(=O)N(C)[C@H](C[C@@H](OC(C)=O)c1nc(C(=O)N[C@@H](Cc2ccccc2)C[C@H](C)C(=O)OC)cs1)C(C)C,31.5%
20,O=S(=O)(Cl)c1ccccc1 (tested in a mixture with another compound),106%

row,SMILES,growth
1,CCC(C)[C@H]1O[C@]2(C=C[C@@H]1C)C[C@@H]1C[C@@H](C/C=C(\C)[C@@H](OC3C[C@H](OC)C(O[C@H]4C[C@H](OC)[C@@H](O)[C@H](C)O4)[C@H](C)O3)[C@@H](C)/C=C/C=C3\CO[C@@H]4[C@H](O)C(C)=C[C@@H](C(=O)O1)[C@]34O)O2 (stereo not given in full),16.4%
2,Nc1ccc([N+](=O)[O-])c2c1Oc1ccccc1O2,94.5%
3,Nc1nc(N)c(-c2ccc(Cl)c(Cl)c2)c(/C=C/c2ccc(S(=O)(=O)F)cc2)n1,100%
4,O=CN1N=C(c2ccc3c(c2)OCO3)CC1c1sc(N(CCCl)CCCl)nc1Cl (stereo not given),100%
5,CCC(C)(C)O,111%
6,CCCCCN(CCCCC)CC(O)c1ccc(C)c(Cl)c1 (stereo not given),105%
7,CC1COC(=O)C1 (stereo not given),109%
8,CC1(C)N=C(N)N=C(N)N1c1ccc(CCCCc2ccc(S(=O)(=O)F)cc2)c(Cl)c1,80.4%
9,O=[N+]([O-])c1ccc(F)c([N+](=O)[O-])c1F,116%
10,CC(C)CCC1(CCO)C(=O)NC(=S)NC1=O,109%
11,CC(C)Nc1ccc(Nc2ccccc2)cc1,28.3%
12,CC1CC=CCC12C(=O)NC(=S)NC2=O (stereo not given),105%
13,NC(Cc1ccc2c(c1)OCO2)c1ccc2c(c1)OCO2 (stereo not given),101%
14,CCCC(C)(C)c1ccc2c(c1)OC(C)(C)[C@@H]1CC=C(C)C[C@@H]21,100%
15,CCC[CH2][Sn]([CH2]CCC)([CH2]CCC)[O]C(=O)CC,-99.4% (active)
16,O=C(C(=O)N1CCCC1)c1cn(CCCCCn2cc(C(=O)C(=O)N3CCCC3)c3ccccc32)c2ccccc12,73%
17,N#Cc1ncc(/N=C/c2ccc(N(CCCl)CCCl)cc2)s1,81.9%
18,CC(=O)C1CCC2C3CC=C4CC(OC(=O)Cc5ccc(N(CCCl)CCCl)cc5)CCC4(C)C3CCC12C (stereo not given),99.4%
19,CNC(=O)Oc1ccccc1,88.7%
20,CCOC(=O)C1(c2ccccc2)CCN(CC(=O)c2ccc(NC(C)=O)cc2)CC1,122%
